# Screening data as filed in PubChem.
# Sm TGR block: S. mansoni TGR enzyme inhibition; Q962Y6; purified TGR, DTNB reduction, TNB absorbance 405 nm; Potency, µM (titrated, usually from 114 µM), for the others: at the top dose activity change, negative = inhibition, usual class: inhibitors; hit rate 3% among 360,000; AID 485364; active means well fitted inhibition curve with a large enough effect; inconclusive means small, poorly fitted or top-dose-only effect; inactive means no such curve, though single readings can be large or run the other way; further: on the % scale 0 is the no-effect control and ±100 the full control effect; nearly all actives have a fitted effect of over 60% in size
#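 TGR 20 nM + NADPH 100 uM (dispensed conc.), cpd preinc 15 min RT; start with NADPH (500 uM addition) then DTNB (15 mM addition). Kinetic TNB absorbance, 405 nm filter. Four-parameter Hill fit across titration.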
# SARS PLpro yeast: SARS-CoV PLP inhibition in yeast | S. cerevisiae expressing SARS-CoV PLpro, growth rescue | Potency, µM (highest dose often 32.9 µM), inactives show top-dose activity, positive = growth rescue, most hits filed as activators | hit rate 0.19% among 330,000 | AID 485353; calls by dose curve; further: 0% is about no effect; nearly all actives have a fitted effect of over 55% in size
# The depositor's hits bear a star; ? = inconclusive; / = not tested or not shown. This is a sample that favours compounds with a hit; in the whole collection about 3% have one here. Potency means the concentration at half of the fitted maximal effect.
SMILES,Sm TGR block,SARS PLpro yeast
COc1cc(OC)cc(-c2cc3ccc(OC)cc3cn2)c1,6%,0%
Cc1ccc(S(=O)(=O)C(CNC(=O)C(=O)NCCc2ccccc2)c2ccco2)cc1 (centres undefined),45µM*,/
Cc1ccccc1CN1C(=O)C(O)(CC(=O)c2cccc(Br)c2)c2ccccc21 (centres undefined),3%,/
Oc1ccc(NCc2cccs2)cc1,50µM*,-8%
COc1ccc(OC)c(NC(=O)CSc2ccc(-c3ccco3)nn2)c1,3.5µM*,-4%
NC(=O)C1CCN(CCS(=O)(=O)c2ccc(Cl)cc2)CC1,45µM*,-2%
CCN(C(=O)C(C)N1C(=O)/C(=C/c2ccco2)SC1=S)C1CCS(=O)(=O)C1 (centres undefined),40µM*,-2%
O=C(CC1Sc2ncnn2C1=O)Nc1ccccc1 (centres undefined),0.5µM*,-26%
O=C(Cn1c(=O)nc(-c2ccccc2F)c2cc(Cl)ccc21)N1CCN(c2ccccc2F)CC1,0%,/
O=C(c1ccccc1)c1cc2ccc(O)cc2oc1=O,-12%,-19%
O=C1C=C(Nc2cccc3cccnc23)c2ccccc2C1=O,32µM*,-5%
Cc1nc(C)c(C(=O)C2=C(O)C(=O)N(CCN3CCOCC3)C2c2ccco2)s1 (centres undefined),28µM*,-2%
OCCC1CN(Cc2nc3c(s2)CCCC3)CCN1CCc1ccccc1 (centres undefined),-13%,1%
O=C(CCc1ccccc1)NC(=S)Nc1cccc(C(=O)O)c1,?,5%
O=C(OCc1nc2ccc(Cl)cc2n1CCO)c1ccc(O)cc1,-5%,18%
O=C(COC(=O)CNC(=O)c1ccccc1)Nc1ccc(S(=O)(=O)N2CCOCC2)cc1,1%,0%
c1ccc(CNc2nc3c(-c4ccccc4)nnn3c3ccccc23)cc1,-1%,/
CCOC(=O)c1cccc(NC(=O)Cn2c(=O)c3cccn3c3ccccc32)c1,7%,/
CCOC(=O)COn1c(=O)c(-c2cccs2)[n+]([O-])c2ccccc21,20µM*,-2%
CCN1CCN(Cc2ccc(C)cc2)CC1,2%,11%
COc1ccccc1C(=O)OCc1cc(=O)n2nc(C3CC3)sc2n1,21%,/
Cc1nn(-c2ccc3nncn3n2)c(C)c1CCC(=O)Nc1ccc(OC(F)(F)F)cc1,1%,/
CC1Cn2c(C(=O)NCc3cccc(Br)c3)cc3cccc(c32)S1 (centres undefined),-1%,/
CCOC(=O)c1ccc(NC(=O)c2c(NC(=O)CCC(=O)O)sc3c2CCCCC3)cc1,0%,0%
CCCOc1ccc(-c2c(C(=O)N/N=C/c3ccc(OC)cc3)nnn2-c2nonc2N)cc1,-3%,4%
SMILES,Sm TGR block,SARS PLpro yeast
O=[N+]([O-])c1cccc(NC(=S)NCCc2ccccc2)c1,-25%,-66%
O=C1C(c2ccc(F)cc2)N(CCc2ccc(Cl)cc2)C(=O)CN1C1CCCCCC1 (centres undefined),17%,/
Cc1cc2oc(=O)cc(C)c2cc1NC(=O)CCC(=O)O,-2%,6%
CCOc1ccccc1NC(=O)Cn1c(=O)n(Cc2ccc(C(=O)NCCCOC)cc2)c(=O)c2ccccc21,4%,/
CSc1ccccc1NC(=S)Nc1ccc(S(N)(=O)=O)cc1,22µM*,2%
COC(=O)c1sccc1S(=O)(=O)N(CC(=O)Nc1cc(C)cc(C)c1)c1ccc(Cl)cc1,-1%,/
Cc1ccc(S(=O)(=O)CCC(=O)Nc2ccc(Br)cc2)cc1,13%,2%
O=c1[nH]c(=O)n(CCC2=CCCCC2)c(O)c1/C=N/Nc1ccccc1,?,-2%
CCOC(=O)c1ccc(-n2c(C)ccc2C)cc1,28µM*,7%
COc1ccccc1N1CCN(C(=O)c2cnn(C(C)(C)C)c2C2CCN(C(=O)OC(C)(C)C)CC2)CC1,-2%,/
COc1ccc(C(=O)CCN2CCN(c3ccccc3F)CC2)cc1,0.79µM*,-5%
Cc1ccc(-c2csc(/C(C#N)=C(\O)CCl)n2)cc1,18µM*,-2%
C/C=C/C=C/C(=O)N1CC2(CC(c3cccc(NC(=O)/C=C/C)c3)=NO2)C[C@@H]1C(N)=O (some centres undefined),?,3%
O=[N+]([O-])C(=C1Nc2ccccc2N1)/C(Cl)=C(/Cl)Br,6.3µM*,-18%
COc1ccc(N2C(=O)NC(=O)/C(=C/c3ccc4c(c3)Cc3ccccc3-4)C2=O)cc1,?,-9%
COc1ccc(NC(=O)Cn2c(=O)n(-c3ccc(C)c(C)c3)c(=O)c3c(C)c(C)sc32)cc1,1%,/
Cc1ccsc1C1NC(=O)c2ccccc2N1 (centres undefined),-13%,3%
COc1c(O)cc2c(c1O)[C@@H]1O[C@H](CO)[C@@H](O)[C@H](O)C1OC2=O (some centres undefined),-8%,-1%
CCOC(=O)N1CCc2c(sc(NCc3cc(OC)ccc3OC)c2C(=O)Nc2cc(OC)ccc2OC)C1,-36%,/
Cc1ccc(NC(=O)CN(C)Cc2c(O)ccc3ccccc23)cc1,0.32µM*,-2%
COC(=O)c1ccc(CSc2nc3ccccc3c(=O)n2C)o1,45µM*,0%
CCOC(=O)C1CCN(C(c2cccnc2)c2c(NC(=O)c3ccco3)sc(C)c2C)CC1 (centres undefined),7.9µM*,7%
O=C(Cc1ccccc1)Oc1ccc([N+](=O)[O-])cc1,-13%,-2%
Cc1c(Cl)cccc1NC(=O)Cn1nc(C)c2sc3ccccc3c2c1=O,-2%,/
CC1CCc2c(sc(NC(=O)Cn3nc(C(=O)O)c4ccccc4c3=O)c2C#N)C1 (centres undefined),28µM*,-2%
SMILES,Sm TGR block,SARS PLpro yeast
CC(C)CN1CCC(=O)N([C@H](CSc2ccc(Br)cc2)Cc2ccccc2)CC1,6.3µM*,-1%
CCCOC1(NC(=O)c2ccccc2)C(C)=CC(=O)C=C1C,22µM*,-1%
COc1ccc(CNC(=O)C2Cc3ccccc3CN2C(=O)c2ccco2)cc1 (centres undefined),-26%,2%
COc1ccccc1N(CC(=O)NCCSCc1ccco1)S(=O)(=O)c1ccccc1,50µM*,0%
CC[n+]1c(C)sc2sc3ccccc3c21,-24%,-5%
OCCC1CN(Cc2nc3c(s2)CCCC3)CCN1Cc1ccccc1 (centres undefined),35µM*,-1%
O=C(NCc1cccnc1)c1ccccc1NS(=O)(=O)c1ccc(F)cc1,-1%,0%
O=c1c2sc3ccccc3c2n(Cc2cccc(F)c2)c(=O)n1CCc1ccccc1,1%,/
COc1cc(/C=N/Nc2ccccc2)ccc1O,40µM*,-2%
O=C(Nc1cc(-c2ccc(F)c(F)c2)no1)c1ccccc1F,-12%,/
CCOC(=O)c1sc2nc(CC(=O)OC)nc(NCc3ccco3)c2c1C,45µM*,-5%
COc1cccc(NC(=O)Cc2csc(COc3cccc(C)c3)n2)c1,-1%,/
CC(=C\c1ccccc1)/C=C1/SC(=S)N(C(C(=O)O)C(C)C)C1=O (centres undefined),26%,-2%
CC1=C(C(=O)N2CCN(c3ccc(Cl)cc3)CC2)C2(CCC(C)CC2)OC1=O (centres undefined),-16%,/
Cc1[nH][nH]c(=O)c1C(c1c(C)[nH][nH]c1=O)c1cn(C)c2ccccc12,-6%,-3%
COc1ccc(N2CC(NC(=O)COc3ccc4ccccc4c3)CC2=O)cc1 (centres undefined),-6%,/
CCN(CC(=O)Nc1ccc(NC(C)=O)cc1)CC(=O)Nc1ccc(F)c(Cl)c1,22%,-3%
CCCN(CCC)C(=O)c1cc([N+](=O)[O-])cc2c1-c1ccc([N+](=O)[O-])cc1C2=C(C#N)C#N,5µM*,0%
N#Cc1ccc(C(=O)CN2CCN(c3ccccc3)CC2)cc1,7.1µM*,0%
Cc1cc(SCC(=O)OCC(=O)N2CCN(C(=O)c3ccco3)CC2)c(C)cc1Br,?,-6%
